Source: PubChem (National Center for Advancing Translational Sciences (NCATS))
RGS4 inh – human RGS4 inhibition. Potency, µM (series often up to 114 µM), for inactives: at the top dose activity change, negative = inhibition, usual class: inhibitors. Transcreener GDP fluorescence polarization, RGS4-accelerated GTP hydrolysis. AID 504845. P49798. 390,000 compounds, 0.039% hits; further: potency means the concentration at half of the fitted maximal effect; on the % scale 0 is the no-effect control and ±100 the full control effect; nearly all actives have a fitted effect of over 75% in size
Target sequence (P49798 whole entry, looked up): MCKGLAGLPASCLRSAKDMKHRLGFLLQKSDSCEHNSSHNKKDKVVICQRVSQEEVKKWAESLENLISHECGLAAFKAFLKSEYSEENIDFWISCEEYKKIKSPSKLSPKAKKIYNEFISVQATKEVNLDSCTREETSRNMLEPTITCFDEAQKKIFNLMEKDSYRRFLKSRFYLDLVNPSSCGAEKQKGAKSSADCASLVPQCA
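MLSMR compounds (23 nl, pin-transferred) preincubated 10 min at room temperature with a 500nM (2x) first reagent, then RGS4 at 900nM (2x) plus Transcreener GDP mix added; fluorescence polarization (620/688 nm) read before and after 90 min at 30 °C.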
GRP78 ERSR act – induces the endoplasmic reticulum stress response in human glioma cells; U87-MG GRP78 promoter luciferase reporter, 16 h; Potency, µM, inactives show top-dose activation, hits mostly activators; 420,000 compounds, 0.02% hits; further: potency means the concentration at half of the fitted maximal effect; series mostly up to about 76 µM; % of control where 0% means no effect; nearly all actives have a fitted effect of over 35% in size
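Stably transfected U87-MG human glioma cells carrying a GRP78-based luminescent sensor were seeded at 1000 cells/well, pin-dosed with compounds and incubated 16 h. Luciferase reagent was then added, and end-point luminescence was read after 10 min at room temperature.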
TCR activator – activators of T cell receptors; primary human leukocytes, anti-CD3, IL-2 HTRF, 48 h; Potency, µM (titrated, usually from 9.22 µM), without a hit: top-dose activation of IL-2 secretion, actives largely listed as activators; 330,000 tested, under 10 active; AID 504894; further: % of control where 0% means no effect
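1) Mix primary human leukocytes, a-CD3 beads and compound. 2) Incubate 48 hr. 3) Add HTRF IL-2 reagents (a-IL-2-K, a-IL-2-d2).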
Akt phos inh – inhibitors of Akt phosphorylation; Neuro2A IGF-stimulated pAkt S473 HTRF, 20 min; stronger effect = lower value; activity change, % for hits at 50 µM; 360,000 compounds, 0.32% hits; in the data active means activity change below about -80%; inconclusive means mostly about -51% to -80%; further: on the % scale 0 is the no-effect control and ±100 the full control effect
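Single-point screen (50 µM final compound) in Neuro2A cells stimulated 20 min with 6 nM IGF at 37 deg C. After lysis, Ser473-phosphorylated Akt read by HTRF (ex 330 nm, em 615/665 nm) as the 665/615 ratio.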
LDHA block – LDHA (human) enzyme inhibition | purified LDHA, NADH/diaphorase-resazurin fluorescence; stronger effect = lower value | P00338 | 480,000 compounds, 0.15% hits | AID 1347041 | activity change, % (values are at about 110 or 230 µM); in the data active means activity change below about -30%; inconclusive means mostly about -25% to -30%;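 further: plate controls were DMSO wells for no effect and wells without enzyme for full effect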
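Resorufin fluorescence (ex540/em590), read at 0 and 20 min after diaphorase/resazurin addition, reports the NADH left after a 5 min room-temperature reaction of 2 nM human LDH5 with 0.06 mM NADH and 0.2 mM pyruvate.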
TSHR antagonist – antagonists of human thyroid stimulating hormone receptor; TSHR-expressing cells, TSH-stimulated cAMP HTRF, 2 h; stronger effect = lower value; activity change, negative = inhibition, % at 11.5 µM; 330,000 compounds, 0.2% hits;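 active means activity change below a set negative limit, meaning inhibition stronger than a set level, cut at about -70% in these data; inconclusive means activity change between two set negative limits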; further: on the % scale 0 is the no-effect control and ±100 the full control effect
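Read-out is FRET at 665 nm (cryptate excitation 337 nm) from a cryptate-tagged anti-cAMP antibody, competed by cell cAMP against cAMP-d2. Compounds are tested on freshly harvested TSHR cells challenged with 4nM TSH (EC80) for 2 hours at 37 deg C.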
Numbers without * were called inactive; i = inactive; ? = inconclusive; nt = no result shown; ! = not active in a repeat; [ ] = dose if it differs, or a comment. Compounds with a hit are over-represented: about 0.55% of the library has one in this group of screens. Unless noted, the call rests on the fitted dose curve; in most records, active means well fitted curve in the direction sought with a large enough effect; inconclusive means small, poorly fitted or top-dose-only effect, or another doubt; inactive means no such curve, though single readings can be large; an effect the other way counts as inactive or inconclusive.

SMILES | RGS4 inh | GRP78 ERSR act | TCR activator | Akt phos inh | LDHA block | TSHR antagonist
CCOP(=O)(Cc1ccc(C(C)(C)CC(C)=O)o1)OCC | -15% | 1% | -1% | i | 2 | -82*
COc1ccc2cc(C(=O)NCc3ccco3)c(=Nc3ccc(C(=O)O)cc3)oc2c1 | -4% | 1% | 3% | -112%* | 3 | -6
CN1CCN(S(=O)(=O)c2cccc(S(=O)(=O)c3ccc(Cl)c(Cl)c3)c2)CC1 | -21% | -5% | 1% | -108%* | 0 | 7
Cn1cc(C2Nc3ccccc3C(=O)N2c2ccc(Cl)cc2)c(=O)n(C)c1=O (stereo not given) | nt | nt | nt | nt | 19 | nt
CCn1ncc(C(=O)Nc2ccc(S(=O)(=O)N3CCCC3)cc2)c1C | 1% | -5% | 0% | -123%* | 1 | 3
C=CCNc1oc(-c2ccc(COc3ccc(C)cc3)o2)nc1C#N | nt | nt | nt | nt | 1 | nt
O=C(CCc1ccccc1)c1ccc2c(c1)OCCCO2 | 9% | 6% | -4% | i | 2 | -7
Brc1cccc(N=Cc2c3ccccc3cc3ccccc23)c1 | nt | nt | nt | nt | 7 | nt
CCOc1ccccc1C(=O)Nc1c(NCc2ccccc2)c2ccccc2oc1=O | nt | nt | nt | nt | 13 | nt
COC(=O)/C(=C\c1ccc(OC(=O)c2ccccc2)cc1)C(C)=O | nt | nt | nt | nt | -1 | nt
COC(=O)c1cc(NC(=O)c2cccc3ccccc23)cc(C(=O)OC)c1 | nt | nt | nt | nt | 17 | nt
Cc1ccc(CN2C(=O)CCC2C(=O)NC(C)C)cc1 (stereo not given) | 17% | 5% | 4% | -118%* | -8 | 39
Cc1ccc(S(=O)(=O)Cc2nc(-c3ccc(C(=O)NCCN4CCCCCC4)cc3)oc2C)cc1 | nt | nt | nt | nt | -1 | nt
O=C(CCN1CCC(c2ccccc2)C1)c1cccc2ccccc12 (stereo not given) | nt | nt | nt | nt | -18 | nt
Cc1ccc(-c2cc(C(=O)Nc3ncccc3C)c3ccccc3n2)s1 | nt | nt | nt | nt | 2 | nt
Cc1ccc(-c2n[nH]c(=O)c3ccccc23)cc1S(N)(=O)=O | -49% | -4% | nt | i | -30*! | -3
Cc1cc(=S)nc[nH]1 | nt | nt | nt | nt | 1 | nt
COc1ccc(NC(=O)NC2(C(F)(F)F)Oc3ccccc3O2)cc1 | nt | nt | nt | nt | 72 | nt
CCOCc1nnc(NC(=O)c2ccco2)s1 | 0% | -4% | -4% | -123%* | -4 | -4
Cc1nc(SCc2ccc(Cl)c(Cl)c2)n[nH]1 | 16% | 3% | nt | i | -3 | 1
Cn1c(N)c(Sc2ccccc2[N+](=O)[O-])c(=O)n(C)c1=O | 2% | -3% | 4% | i | -6 | -112*
CCN(CC)c1ccc(/C=N/n2c(=S)[nH]nc(C)c2=O)cc1 | -12% | -3% | 1% | i | -31* | -2
CCOc1cc(NC(=O)C2CC2)c(OCC)cc1NC(=O)c1cccc(F)c1 | -17% | -3% | 8% | i | 2 | -89*
O=C(Nc1ccc(C2=NCCN2)cc1)c1ccc(C(=O)Nc2ccc(C3=NCCN3)cc2)c(Cl)c1 | -32% | -3% | 4% | i | -33* | 25
Cc1ccc(N(C)C(=O)c2cc(-c3ccco3)nc3ccccc23)cc1 | nt | nt | nt | nt | 4 | nt
SMILES | RGS4 inh | GRP78 ERSR act | TCR activator | Akt phos inh | LDHA block | TSHR antagonist
Cc1ccc(OCC(O)Cn2c(=N)n(CCN3CCCCC3)c3ccccc32)cc1 (stereo not given) | 25% | -11% | 1% | -113%* | -13 | 14
CCCOc1ccc2ccccc2c1/C=C(/C#N)c1nc2ccccc2[nH]1 | nt | nt | nt | nt | 13 | nt
COc1ccc2nc(-c3ccc4c(c3)OCO4)cc(C(=O)O)c2c1 | nt | nt | nt | nt | 7 | nt
O=S(=O)(Nc1ccc2cn[nH]c2c1)c1ccc(Cl)c(Cl)c1 | nt | nt | nt | nt | 13 | nt
COc1ccccc1OCc1ccc(C(=O)N2CCN3CCCC3C2)cc1 (stereo not given) | -36% | -2% | 2% | -105%* | -4 | -2
CN(CC(=O)NC1CCCC1)S(=O)(=O)c1cccc(Cl)c1 | 8% | -3% | 5% | i | -14 | 5
Cc1c2c(=O)n(-c3ccc(Cl)cc3)[nH]c2cc(=O)n1Cc1ccc(Cl)cc1 | nt | nt | nt | nt | -3 | nt
O/N=C1\CCCc2c1[nH]c1ccc(OCc3ccccc3)cc21 | nt | nt | nt | nt | 1 | nt
CN1CCN(c2ccc3cc(S(=O)(=O)N4CCCC4)ccc3n2)CC1 | nt | nt | nt | nt | 12 | nt
CC(=O)Oc1ccc2cc(-c3ccccc3)c(=O)oc2c1 | -11% | 3% | -4% | i | -31*! | 27
COC(=O)c1cc(S(=O)(=O)N2CCOCC2)ccc1Sc1ccccc1N | -7% | 1% | 2% | -99%* | 5 | 11
COC(=O)c1cccc(NC(=O)CN2CCN(c3oc(-c4ccco4)nc3C#N)CC2)c1 | nt | nt | nt | nt | -14 | nt
CC[n+]1ccc(C[n+]2ccccc2)c2ccccc21 | ? | -2% | -5%[46.1 µM] | i | -40* | 0
Cc1cc(C(=O)COC(=O)c2nccnc2N)c(C)n1CCc1cccs1 | nt | nt | nt | nt | -3 | nt
Nc1c(S(=O)(=O)O)cc(Nc2ccc(Nc3nc(Cl)nc(Nc4ccc(S(=O)(=O)O)cc4)n3)c(S(=O)(=O)O)c2)c2c1C(=O)c1ccccc1C2=O | 19µM* | -6% | nt | nt | -18 | -30
Cc1ncc(-c2ccc(S(=O)(=O)Nc3ccc(C)c(C)c3)cc2)o1 | nt | nt | nt | nt | 18 | nt
COCCn1c(=N)c(C(=O)NCCc2ccc(OC)cc2)cc2c(=O)n3cccc(C)c3nc21 | -11% | -6% | -1% | -107%* | -3 | 0
COc1ccc(-c2nc(C(=O)N3CCN(c4ccc(C(C)=O)cc4)CC3)cs2)cc1OC | nt | nt | nt | nt | 1 | nt
COc1ccc(CNCc2cc(C)c(OC)cc2C)c(OC)c1 | -11% | -6% | -9% | i | -6 | -129*
C=C[C@@]1(C)CC(=O)[C@@]2(O)[C@@]3(C)[C@@H](O)CCC(C)(C)[C@@H]3[C@H](OC(=O)CCN(C)C)[C@H](OC(C)=O)[C@@]2(C)O1 | 8.4µM* | 0% | nt | nt | nt | nt
CCCCC/C=C\C/C=C\C/C=C\CC1OC1CCCC(=O)O (stereo not given) | 38µM* | -5% | nt | nt | nt | nt
N#Cc1ccc(/C=C2\CSc3ccccc3C2=O)cc1 | nt | nt | nt | nt | 0 | nt
CCOC(=O)c1sc2nc(CC(=O)OC)nc(NCc3ccco3)c2c1C | ? | -1% | -1% | i | 3 | -11
O=C(Nc1cccc(Cl)c1)N1CCCC1 | -106%[56.9 µM] | 0% | nt | i | -4 | 13
CCOc1ccc(CNC(=O)CCCn2nc(CC)n3c(cc4occc43)c2=O)cc1 | 5% | -2% | 1% | i | -3 | -110*
Cc1cc(=O)oc2ccc(OCc3ccccc3)cc12 | 5% | 1% | -3% | i | 0 | -118*
